According to ChEMBL document CHEMBL3988442, “University of Dundee, Small-Polar-MMV Screening Library” (2021):
Out of some 48,000 compounds screened, about 13,000 (27%) showed an effect of 50% or more. This is one part of the list.

test system: Wolbachia pipientis; experiment: Anti-Wolbachia Cell-Based Screen; assay type: functional; design: scale not given: in the data most compounds retested in dose-response had high values; conditions: 5 µM

Structure (SMILES) | Percent Effect [%]
CCNC(=O)[C@@H]1C[C@@H](NC(=O)c2ccc(C)cc2O)CN1CCCSC | 82.24
Cc1cc(NC(=O)CCCn2ccnc2C)nc(C(C)C)n1 | -7.681
CNC(=O)c1cc2c(nc1NCC1CC1)CCN(c1ccncn1)CC2.O=C(O)C(F)(F)F | -1.556
Cc1nc(CN(C)C2CCN(CCCOc3ccc(F)cc3)C2)no1 (stereo not given) | 112.3
Cc1nc(CN2CCC3(CCN(Cc4cnn(C)c4)CC3)C2=O)cs1.O=C(O)C(F)(F)F.O=C(O)C(F)(F)F | 102.9
O=C(NCCc1ccn(-c2ccc(F)cc2)n1)C1CCCOC1 (stereo not given) | -15.61
Cn1cc(CN2CCO[C@@H]3CN(C4CCCC4)C[C@@H]3C2)cn1.O=C(O)C(F)(F)F.O=C(O)C(F)(F)F | -1.397
N[C@H]1CN(C(=O)c2ccccc2OCc2ccccc2)C[C@@H]1C1CC1 | 10.21
CNc1ccc(CC2CCCN(C(=O)c3cnc(C)nc3)C2)nn1 (stereo not given) | 2.499
COCC1CC2(CCN(Cc3nccn3C)CC2)CN1c1ncccn1.O=C(O)C(F)(F)F (stereo not given) | -8.738
CN(Cc1cc(Br)cn1C)C(=O)c1cccnc1 | -11.61
CN(CCCOc1ccccc1)Cc1nccn1C | -7.331
Cn1nc2c(cc1=O)CN(Cc1coc(-c3cccs3)n1)CC2 | 1.365
Cc1ncsc1C(=O)NCc1cc2n(n1)CCN(C(=O)N(C)C)C2 | -4.389
COc1cccc([C@@H]2CN(C(=O)c3ccc(C)cc3O)C[C@H]2C(=O)O)c1 | 2.23
CN1CCN(c2ccc(NC(=O)c3ccccn3)c(C(F)(F)F)c2)CC1 | -8.677
CN(Cc1nccs1)C1CCN(c2ncccn2)CC1 | -5.116
CCCN1CCN(Cc2cccc(OCC(N)=O)c2)[C@H]2CS(=O)(=O)C[C@H]21 | -4.749

Structure (SMILES) | Percent Effect [%]
c1cnnc(N2CCCC2CNc2ncnc3ccccc23)c1 (stereo not given) | 0.08494
Cc1cc(C)nc(Nc2cccc(C3CCCN(CC4CC4)C3)n2)n1 (stereo not given) | 109.6
CCn1ncc2c1CCCC2NCc1csc(C(C)C)n1 (stereo not given) | -1.873
CCOCC(=O)N1CSCC1C(=O)N(C)Cc1ccco1 (stereo not given) | 113.6
O=C(c1ccc(Cl)cc1)N1CCc2nc(C(=O)N3CCCC3)sc2CC1 | 0.273
O=C(CS(=O)(=O)Cc1cc(Cl)c2c(c1)OCO2)N1CCCC1 | 112.9
COCC(C)NC(=O)Nc1cc(-c2ccccc2C)nn1CCO (stereo not given) | -26.76
C1CN(CC2CCOCC2)Cc2c(COCC3CC3)nnn2C1.O=C(O)C(F)(F)F | 2.92
O=C(NCc1ccccc1Cn1ccnc1)N1CCOCC1 | -11.31
c1nc(N2CCc3[nH]cnc3C2)c2cc[nH]c2n1 | 98.13
CN(C)c1ncnc2c1CCN(S(=O)(=O)c1ccccc1C(F)(F)F)C2 | 15.95
CC(C)n1nc(CN2CCCC2=O)c2c1CN(C(=O)c1ccc[nH]1)C2 | 104.5
O=C(C1CCOC1)N1C[C@H]2CN(Cc3cccnc3)C(=O)[C@H]2C1.O=C(O)C(F)(F)F (stereo not given in full) | 101.2
CCN(CCn1cccn1)C(=O)CN1C(=O)OC[C@@H]1C(C)C | -18.11
O=C(N1CCOCC1)N1CCCC1c1nc(-c2ccccn2)no1 (stereo not given) | 12.43
CC(CNCc1ccc(Cl)c(Cl)c1)Oc1ccccn1.Cl (stereo not given) | 9.6
O=C1NCC2(CCCN(C(=O)c3ccc4c(c3)CCCO4)CC2)O1 (stereo not given) | 15.15
